Tests used:
Assay in all cases: log2 ratio of Biotin-Ahx-Ub-VS probe labelling (fragment/DMSO); higher = less target engagement (more negative = stronger competition), active = hit call of the paper (q ≤ 0.05, log2 ratio ≤ -1)
Conditions in all cases: compound concentration: 200 uM; treatment time: 3 h
USP34 = USP34 (UniProt Q70CQ2)
In short: (§1)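 Each value is an average log2 ratio of fragment to vehicle, tested by unpaired t-test. The underlying Spectronaut label-free quantities were global-median-normalised, and only proteins with ≥2 unique peptides were included. Triplicate HEK293T lysate samples (495 µg) were exposed to fragment at 200 µM or vehicle for 3 h, then to Biotin-Ahx-Ub-VS at 0.5 µM final for 1 h, before NeutrAvidin enrichment of labelled DUBs, LysC and trypsin digestion, and diaPASEF LC-MS/MS.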

USP36 = biological target: T1, USP36 (UniProt Q9P275)
T1 sequence (whole entry): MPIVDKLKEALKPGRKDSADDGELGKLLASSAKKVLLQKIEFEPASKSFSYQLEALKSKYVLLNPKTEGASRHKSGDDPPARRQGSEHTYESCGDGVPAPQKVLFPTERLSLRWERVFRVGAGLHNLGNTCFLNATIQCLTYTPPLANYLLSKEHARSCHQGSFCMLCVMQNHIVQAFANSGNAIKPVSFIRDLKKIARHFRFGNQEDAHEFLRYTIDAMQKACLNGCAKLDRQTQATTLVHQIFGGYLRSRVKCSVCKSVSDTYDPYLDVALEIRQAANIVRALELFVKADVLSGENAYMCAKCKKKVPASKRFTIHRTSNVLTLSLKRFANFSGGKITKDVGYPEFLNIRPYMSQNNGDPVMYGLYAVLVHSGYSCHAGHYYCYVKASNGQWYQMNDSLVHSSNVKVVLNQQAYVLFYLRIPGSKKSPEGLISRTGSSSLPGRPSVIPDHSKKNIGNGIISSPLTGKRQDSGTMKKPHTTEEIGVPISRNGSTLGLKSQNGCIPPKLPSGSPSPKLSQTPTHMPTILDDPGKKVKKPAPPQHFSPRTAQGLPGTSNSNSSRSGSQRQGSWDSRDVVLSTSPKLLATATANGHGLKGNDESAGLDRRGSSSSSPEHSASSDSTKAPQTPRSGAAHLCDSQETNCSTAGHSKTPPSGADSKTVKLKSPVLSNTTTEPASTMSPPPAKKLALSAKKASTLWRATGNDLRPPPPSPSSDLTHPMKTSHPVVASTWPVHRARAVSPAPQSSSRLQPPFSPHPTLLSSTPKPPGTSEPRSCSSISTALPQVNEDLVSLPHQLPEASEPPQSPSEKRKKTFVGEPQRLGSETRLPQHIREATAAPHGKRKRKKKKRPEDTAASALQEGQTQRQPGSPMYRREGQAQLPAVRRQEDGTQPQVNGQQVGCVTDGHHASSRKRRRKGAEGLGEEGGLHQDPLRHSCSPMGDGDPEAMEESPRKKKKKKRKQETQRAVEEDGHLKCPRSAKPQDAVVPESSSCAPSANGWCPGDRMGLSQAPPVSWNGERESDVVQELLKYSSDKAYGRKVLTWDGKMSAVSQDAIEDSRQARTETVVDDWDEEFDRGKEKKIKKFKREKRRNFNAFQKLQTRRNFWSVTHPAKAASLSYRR
In short: as §1

USP38 = biological target: T2, USP38 (UniProt Q8NB14)
T2 sequence (whole entry): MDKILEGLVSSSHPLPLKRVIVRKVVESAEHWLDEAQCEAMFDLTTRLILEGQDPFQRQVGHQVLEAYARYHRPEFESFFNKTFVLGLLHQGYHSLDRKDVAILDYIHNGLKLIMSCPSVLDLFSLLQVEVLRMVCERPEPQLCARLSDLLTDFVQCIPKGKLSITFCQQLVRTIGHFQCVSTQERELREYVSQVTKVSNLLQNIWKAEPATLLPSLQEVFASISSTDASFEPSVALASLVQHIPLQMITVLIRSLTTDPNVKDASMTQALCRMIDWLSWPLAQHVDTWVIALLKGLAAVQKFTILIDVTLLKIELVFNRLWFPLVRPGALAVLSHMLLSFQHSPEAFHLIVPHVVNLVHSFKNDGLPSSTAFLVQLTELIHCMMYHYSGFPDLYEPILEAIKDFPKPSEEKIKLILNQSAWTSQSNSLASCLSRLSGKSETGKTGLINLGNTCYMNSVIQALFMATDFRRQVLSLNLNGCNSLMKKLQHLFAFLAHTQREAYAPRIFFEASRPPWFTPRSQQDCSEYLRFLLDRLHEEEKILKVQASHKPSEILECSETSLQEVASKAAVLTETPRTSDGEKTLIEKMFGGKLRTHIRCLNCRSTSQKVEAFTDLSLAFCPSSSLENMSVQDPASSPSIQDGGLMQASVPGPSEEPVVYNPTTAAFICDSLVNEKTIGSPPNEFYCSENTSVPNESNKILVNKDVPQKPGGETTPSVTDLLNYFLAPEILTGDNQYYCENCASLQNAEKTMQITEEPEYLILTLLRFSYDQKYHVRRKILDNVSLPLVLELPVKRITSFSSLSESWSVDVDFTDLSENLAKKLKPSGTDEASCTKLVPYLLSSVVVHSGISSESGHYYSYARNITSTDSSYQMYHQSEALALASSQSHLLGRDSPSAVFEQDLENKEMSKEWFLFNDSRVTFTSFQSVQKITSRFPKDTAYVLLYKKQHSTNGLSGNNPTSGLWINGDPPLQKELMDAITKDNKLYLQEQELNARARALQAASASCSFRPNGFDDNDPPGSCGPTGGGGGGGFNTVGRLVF
In short: as §1

USP39 = biological target: T3, USP39 (UniProt Q53GS9)
T3 sequence (whole entry): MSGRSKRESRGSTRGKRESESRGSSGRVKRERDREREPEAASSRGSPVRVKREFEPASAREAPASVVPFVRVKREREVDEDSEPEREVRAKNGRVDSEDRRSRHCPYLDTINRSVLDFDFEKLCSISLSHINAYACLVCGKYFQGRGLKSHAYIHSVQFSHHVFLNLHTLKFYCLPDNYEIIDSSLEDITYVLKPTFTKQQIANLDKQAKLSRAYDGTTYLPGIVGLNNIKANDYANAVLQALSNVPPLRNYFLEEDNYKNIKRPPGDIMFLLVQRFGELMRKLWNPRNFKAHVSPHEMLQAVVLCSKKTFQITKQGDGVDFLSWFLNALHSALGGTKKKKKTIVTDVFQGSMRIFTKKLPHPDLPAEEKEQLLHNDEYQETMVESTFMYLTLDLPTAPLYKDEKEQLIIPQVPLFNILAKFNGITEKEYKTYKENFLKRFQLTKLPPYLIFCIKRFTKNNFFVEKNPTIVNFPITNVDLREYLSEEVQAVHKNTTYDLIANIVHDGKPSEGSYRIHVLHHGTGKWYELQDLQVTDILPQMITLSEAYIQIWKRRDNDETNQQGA
In short: as §1

USP4 = biological target: T4, USP4 (UniProt Q13107)
T4 sequence (whole entry): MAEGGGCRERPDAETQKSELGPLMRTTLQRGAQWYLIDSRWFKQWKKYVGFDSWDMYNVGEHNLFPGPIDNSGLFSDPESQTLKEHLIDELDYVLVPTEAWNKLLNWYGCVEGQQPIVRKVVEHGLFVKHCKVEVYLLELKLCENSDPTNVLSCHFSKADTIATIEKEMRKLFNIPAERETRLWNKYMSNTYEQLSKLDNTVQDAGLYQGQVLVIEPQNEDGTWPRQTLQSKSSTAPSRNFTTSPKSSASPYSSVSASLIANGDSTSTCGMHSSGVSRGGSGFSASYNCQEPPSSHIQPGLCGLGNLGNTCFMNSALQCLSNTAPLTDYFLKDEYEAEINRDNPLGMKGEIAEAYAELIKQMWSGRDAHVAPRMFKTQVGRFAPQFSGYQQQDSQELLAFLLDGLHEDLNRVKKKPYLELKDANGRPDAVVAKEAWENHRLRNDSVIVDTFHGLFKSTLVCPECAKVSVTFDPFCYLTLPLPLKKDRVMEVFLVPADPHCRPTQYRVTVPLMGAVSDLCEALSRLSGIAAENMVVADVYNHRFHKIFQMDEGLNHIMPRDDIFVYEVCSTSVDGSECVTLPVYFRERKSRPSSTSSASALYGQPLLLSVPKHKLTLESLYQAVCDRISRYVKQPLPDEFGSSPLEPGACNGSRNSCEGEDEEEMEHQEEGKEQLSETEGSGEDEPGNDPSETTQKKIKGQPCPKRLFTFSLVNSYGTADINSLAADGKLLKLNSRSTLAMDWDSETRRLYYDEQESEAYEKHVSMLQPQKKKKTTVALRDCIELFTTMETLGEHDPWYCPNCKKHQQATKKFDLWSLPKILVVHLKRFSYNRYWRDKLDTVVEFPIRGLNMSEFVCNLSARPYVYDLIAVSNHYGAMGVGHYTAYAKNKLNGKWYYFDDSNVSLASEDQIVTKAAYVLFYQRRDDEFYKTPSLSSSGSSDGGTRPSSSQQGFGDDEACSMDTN
In short: as §1

Measured: log2 ratio of Biotin-Ahx-Ub-VS probe labelling

Chain of USP34 (Q70CQ2 whole entry, the tested form may be a part): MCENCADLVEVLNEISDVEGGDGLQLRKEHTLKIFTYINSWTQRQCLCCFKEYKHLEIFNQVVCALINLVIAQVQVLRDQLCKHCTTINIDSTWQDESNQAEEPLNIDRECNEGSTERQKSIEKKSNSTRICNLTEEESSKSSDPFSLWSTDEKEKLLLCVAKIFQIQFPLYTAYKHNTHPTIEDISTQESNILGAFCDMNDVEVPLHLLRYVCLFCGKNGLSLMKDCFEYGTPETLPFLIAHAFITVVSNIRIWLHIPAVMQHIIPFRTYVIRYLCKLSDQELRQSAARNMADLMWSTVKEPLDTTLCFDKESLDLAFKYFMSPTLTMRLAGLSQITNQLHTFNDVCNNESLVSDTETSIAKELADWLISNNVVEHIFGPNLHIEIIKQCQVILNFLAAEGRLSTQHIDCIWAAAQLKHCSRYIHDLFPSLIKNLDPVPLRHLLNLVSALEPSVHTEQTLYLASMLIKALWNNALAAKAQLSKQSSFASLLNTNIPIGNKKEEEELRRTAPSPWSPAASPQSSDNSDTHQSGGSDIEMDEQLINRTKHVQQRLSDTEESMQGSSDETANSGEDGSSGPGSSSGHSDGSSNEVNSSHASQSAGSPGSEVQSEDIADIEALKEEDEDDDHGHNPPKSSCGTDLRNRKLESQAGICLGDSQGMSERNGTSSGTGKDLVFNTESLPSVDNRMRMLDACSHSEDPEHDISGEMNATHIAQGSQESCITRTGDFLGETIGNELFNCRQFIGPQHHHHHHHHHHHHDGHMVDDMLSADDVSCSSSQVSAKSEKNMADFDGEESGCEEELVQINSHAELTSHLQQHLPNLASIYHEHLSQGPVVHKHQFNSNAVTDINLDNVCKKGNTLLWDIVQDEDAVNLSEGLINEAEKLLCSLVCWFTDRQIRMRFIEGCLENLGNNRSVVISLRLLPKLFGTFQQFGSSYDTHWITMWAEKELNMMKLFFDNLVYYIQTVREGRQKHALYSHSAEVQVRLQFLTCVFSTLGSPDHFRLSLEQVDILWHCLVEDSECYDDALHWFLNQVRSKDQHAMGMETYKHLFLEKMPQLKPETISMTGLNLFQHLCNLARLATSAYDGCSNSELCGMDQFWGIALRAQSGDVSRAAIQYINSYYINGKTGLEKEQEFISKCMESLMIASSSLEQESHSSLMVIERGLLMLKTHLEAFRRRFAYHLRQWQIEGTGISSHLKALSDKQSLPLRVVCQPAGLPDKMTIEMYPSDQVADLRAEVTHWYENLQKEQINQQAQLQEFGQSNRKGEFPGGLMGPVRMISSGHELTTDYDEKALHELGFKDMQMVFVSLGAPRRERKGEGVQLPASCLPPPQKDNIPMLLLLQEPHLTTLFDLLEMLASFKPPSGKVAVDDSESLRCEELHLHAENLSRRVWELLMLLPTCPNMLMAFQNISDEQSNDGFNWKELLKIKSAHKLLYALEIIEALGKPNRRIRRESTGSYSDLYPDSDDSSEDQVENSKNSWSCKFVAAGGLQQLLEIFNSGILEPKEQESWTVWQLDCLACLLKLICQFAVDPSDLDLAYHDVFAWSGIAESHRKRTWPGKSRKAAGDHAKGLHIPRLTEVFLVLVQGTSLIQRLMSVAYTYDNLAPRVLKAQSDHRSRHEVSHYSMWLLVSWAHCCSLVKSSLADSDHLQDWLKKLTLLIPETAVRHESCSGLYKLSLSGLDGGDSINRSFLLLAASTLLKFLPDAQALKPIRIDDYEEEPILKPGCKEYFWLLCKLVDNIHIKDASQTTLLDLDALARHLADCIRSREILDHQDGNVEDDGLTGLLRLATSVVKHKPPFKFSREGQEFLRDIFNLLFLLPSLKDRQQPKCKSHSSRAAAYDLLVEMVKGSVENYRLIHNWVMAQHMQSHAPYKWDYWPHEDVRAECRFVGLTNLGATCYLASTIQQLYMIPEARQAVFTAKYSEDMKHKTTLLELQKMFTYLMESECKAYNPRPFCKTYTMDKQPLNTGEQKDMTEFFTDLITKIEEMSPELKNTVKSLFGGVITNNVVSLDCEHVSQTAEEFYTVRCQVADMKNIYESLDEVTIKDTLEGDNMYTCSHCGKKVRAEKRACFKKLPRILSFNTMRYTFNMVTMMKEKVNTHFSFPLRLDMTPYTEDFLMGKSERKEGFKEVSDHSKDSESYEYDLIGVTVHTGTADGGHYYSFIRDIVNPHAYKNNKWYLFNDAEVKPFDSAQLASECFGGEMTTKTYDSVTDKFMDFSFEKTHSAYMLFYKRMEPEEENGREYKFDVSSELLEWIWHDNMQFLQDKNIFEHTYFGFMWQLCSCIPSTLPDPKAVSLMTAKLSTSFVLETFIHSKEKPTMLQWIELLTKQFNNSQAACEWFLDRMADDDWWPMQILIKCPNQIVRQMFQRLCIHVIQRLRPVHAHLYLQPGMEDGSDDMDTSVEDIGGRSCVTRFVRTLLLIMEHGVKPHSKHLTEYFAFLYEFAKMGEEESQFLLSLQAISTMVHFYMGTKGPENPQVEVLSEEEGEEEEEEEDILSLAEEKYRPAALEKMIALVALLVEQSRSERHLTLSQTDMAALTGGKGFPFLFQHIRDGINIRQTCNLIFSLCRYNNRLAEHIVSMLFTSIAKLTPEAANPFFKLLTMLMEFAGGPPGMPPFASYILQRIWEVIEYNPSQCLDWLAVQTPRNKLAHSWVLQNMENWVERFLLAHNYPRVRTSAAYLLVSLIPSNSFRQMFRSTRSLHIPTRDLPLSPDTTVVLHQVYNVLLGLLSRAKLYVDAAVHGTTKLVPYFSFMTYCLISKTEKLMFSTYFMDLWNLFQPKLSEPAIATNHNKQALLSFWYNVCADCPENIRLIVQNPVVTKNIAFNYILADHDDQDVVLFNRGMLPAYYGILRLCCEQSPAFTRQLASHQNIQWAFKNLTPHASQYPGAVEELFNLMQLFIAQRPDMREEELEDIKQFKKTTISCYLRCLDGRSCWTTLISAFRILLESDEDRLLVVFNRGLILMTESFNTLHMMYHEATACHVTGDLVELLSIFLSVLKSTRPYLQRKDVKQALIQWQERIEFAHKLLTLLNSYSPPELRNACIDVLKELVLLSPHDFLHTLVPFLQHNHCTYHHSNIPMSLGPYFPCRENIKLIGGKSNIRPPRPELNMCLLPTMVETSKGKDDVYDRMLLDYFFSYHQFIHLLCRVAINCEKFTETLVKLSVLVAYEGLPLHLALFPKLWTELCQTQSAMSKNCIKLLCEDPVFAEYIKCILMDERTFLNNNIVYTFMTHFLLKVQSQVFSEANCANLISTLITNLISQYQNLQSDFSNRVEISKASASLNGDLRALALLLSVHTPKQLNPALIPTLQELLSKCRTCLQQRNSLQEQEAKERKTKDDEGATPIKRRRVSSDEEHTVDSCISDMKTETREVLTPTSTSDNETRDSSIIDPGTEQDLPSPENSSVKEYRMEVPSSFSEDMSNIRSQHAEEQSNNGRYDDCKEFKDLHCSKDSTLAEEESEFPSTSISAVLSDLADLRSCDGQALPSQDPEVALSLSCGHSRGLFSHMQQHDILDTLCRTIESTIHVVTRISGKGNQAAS

O=C(CCl)N1CCN(c2nc3ccccc3o2)CC1
inactive: USP34 -0.0431 | USP36 -0.047 | USP38 -0.41 | USP39 -0.00936 | USP4 -0.445

— the supplement of paper PMC11732987, “Enantioselective OTUD7B fragment discovery through chemoproteomics screening and high-throughput optimisation” (Communications Chemistry, 2025)
